The source of these data is PubChem BioAssay AID1508600 (Functional Genomics Laboratory (NCATS/FGL), 2020).

Hit rate of the full screen: of about 53,000 sequences, about 3,700 (7%) were called active. The full list was thinned out, with actives kept by preference. Unmarked numbers belong to inactive results.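 How the source made its calls: active means gene knockdowns whose robust z-score for IL-1 alpha signal is at least 2 or at most -2, so actives lie on both sides; inactive means the rest.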

This assay is described as follows: Components of the Cytosolic LPS Sensing Pathway: Gene Identification via Genome-wide siRNA Screen.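 Further: robust z of the log signal after scaling to non-targeting control siRNA wells of the plate.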 To be noted: RAW264.7 macrophages, IL-1a HTRF, actives lie on both sides, screened at 100 nM (by protocol), cells primed 5 h with Pam3CSK4 first. A digest of the protocol:
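Three distinct siRNAs per gene were tested singly at 100 nM in RAW264.7 macrophages. Following Pam3CSK4 priming and 24 hour LipidA transfection, IL-1a secretion was read by HTRF.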
Consider GGAGGAAAUACAUGAUAAATT against Strap, for which the z-score is -0.159.

For GCUUAUAAAGUAGUGGUUUTT against Wnt2b, the z-score was -0.384.

Turning to GGAAGUGCUGCACAUACUATT against Bnc2, the z-score is -0.525.

In the case of GGAUCUAUAAGGACUACAUTT against Bmp7, the z-score was 4.01 (active).

Consider GGGAUUUAGCACAAGAUACTT against Brinp3, for which the z-score was 0.606.

Consider GGGAUGCUCUGAACAUUGATT against Anxa2, for which the z-score was 3.22 (active).

With GCACCAGUCGAAUCCUCAATT against Gpr137, the z-score was -1.46.

GGCCAUCAGAGUCAACUGUTT against Immt: the z-score was -0.285.

Turning to GCUUCUAAAUUUGGUUCUGTT against 9830163H01Rik, the z-score is -0.389.

For the sequence GUGAGACCAAGUUACAGGATT against Olfr1504, the z-score was 1.5.

As for GGUGCAGAAUGCAAUGGAUTT against Ing3, the z-score is 2.51 (active).

With GGGAAAGGGUUUUUUAUUCTT against Slc1a1, the z-score is -0.177.

On to GGUUCGUCAUACCUCCUCATT against C77080, for which the z-score is -0.00884.

Consider GGACACUUUCCAAUGGUGATT against Npsr1, for which the z-score was 1.25.

For GCCUAUAAGGAAUAACAAGTT against Cerkl, the z-score is 1.27.

Regarding GAAUAUGUGGCUCUGGGUCTT against G6pc3, the z-score was -0.414.

For GCUUUACCUGCAUAUUCCATT against Nradd, the z-score is -2.04 (active).

On to “GGUUUAUGAGCUCUACGCCTT against Tmem11”, for which the z-score was -0.843.

GGCCUGGAGGACUUUAUAATT against Cyp2a4: the z-score is -1.13.

On to UUCGCUCUUGGUCCCUUCATT against Olfr1322, for which the z-score is 1.06.

For the sequence CCAUUACAUCAGCUUUAUUTT against Pamr1, the z-score is -0.845.

Regarding CCUUCUUCUUACUGAUAAUTT against Olfr1276, the z-score is -0.471.

For the sequence GGCAGCUGUAGAGGUGUUCTT against Haus7, the z-score is 2.36 (active).

Consider GGACAACGGAUUUUAGGAGTT against Barhl2, for which the z-score is 0.44.

Consider GGCCUAUCAAAAUUCAGUUTT against Rbm7, for which the z-score was 1.17.

Turning to GGAAGAUUUCACAUCUCAGTT against Pdia5, the z-score was -0.528.

In the case of GGAUGUCUUUUUAAGGUUUTT against Eid1, the z-score was 0.987.

Take GGGAAUUUUGGAAGAGUCUTT against F630003A18Rik: the z-score was -3.23 (active).

Regarding GGACUUCGUGAACAAGAUCTT against Grin2b, the z-score is -0.439.

GUUACUGCGUGGACUGUGUTT against C730034F03Rik: the z-score was -0.0785.

Turning to GCAGGUGAAAAGCAAUCCUTT against Prss27, the z-score is 1.03.

Take GGAUUGCAUUAGGAAAGAATT against Fancl: the z-score was 0.0536.

On to GGACCCAGAUGUGACUGAGTT against Svil, for which the z-score is 0.242.

On to GCAGAACUUGACCACUGCCTT against Defb2, for which the z-score is 2.58 (active).

As for GGACGAUGUAUUGUUAUUGTT against Lrp10, the z-score was 1.49.

In the case of GGAUGGGAUGAAAAUUGAATT against Papolg, the z-score is -0.566.

For GCAGUGUUGUCAAAACUUGTT against Mtfmt, the z-score was 1.54.

Turning to CGACGAAGAUAUUUACAGUTT against Vav1, the z-score was 0.504.

GCAAUUGAGAUCUAUACAGTT against Napa: the z-score is -0.0109.

In the case of CCAAGCAUUCGAGUAUGUUTT against Ctsj, the z-score is 1.07.

In the case of GGAUUAUGCAAGUUACAUUTT against Nsf, the z-score was -0.63.

Turning to CGAGCUAACAGCAUUGCUGTT against Ajuba, the z-score is 0.532.

As for CCAUUUUUACCUACAUCCATT against Olfr452, the z-score was 2.43 (active).

As for GGUCCAAGCCUUUUCUAGATT against Glmp, the z-score was 0.305.

Turning to GGGAAAAGGUCAGUGAAGUTT against Fam219b, the z-score was -0.305.

Regarding GAAAAAAAUCCGUUCCCUCTT against Mrpl33, the z-score was 0.257.

As for GGAAGAAUCGCUGCUACCGTT against Mrpl20, the z-score was 1.06.

For the sequence GGAAAUCUCAGGUGAGGUCTT against Clcc1, the z-score was -0.127.

For the sequence GGCAUCUCUUUGCUUGAAUTT against Lalba, the z-score was -0.86.

Regarding GCUGGUCUAUGUGGAAAGGTT against Brap, the z-score was 2.32 (active).

In the case of CCUGGGCCUUAACAAGAAGTT against Upf1, the z-score is -1.32.

Consider GCCUUAGGGAGUGUUAAAATT against Spink8, for which the z-score is -0.304.

As to GGAUUGUAAUAAUGGAGCCTT against H2-M10.4, the z-score was 2.94 (active).

For the sequence GGGUCACAGAGGUUACCCATT against Col2a1, the z-score was 1.25.

Consider CCGUUUACCAACCAAGAAUTT against Tnfrsf17, for which the z-score is 0.0608.

For the sequence GGGCUGUUCUACUUAGUUATT against N6amt1, the z-score was 0.573.

On to GGACAAAGAUAAUGGAAAATT against Erlec1, for which the z-score is 0.353.

Regarding GGUCAGCAUCACCUACGAUTT against Prss8, the z-score is -0.688.

On to GCCUCAAUGGCACUCAAAUTT against Mdc1, for which the z-score was -0.217.

Turning to GGAAACAGGUCUGUCCCAATT against Ankle1, the z-score was -2.22 (active).

Take AAAAAACAGCACCCUGAUGTT against Olfr204: the z-score is 1.1.

Regarding CCUGAACACAAGUGCUGGUTT against Clec4a4, the z-score was -1.8.

Turning to GCUAAACAGACAACUCAACTT against Rufy2, the z-score is 1.04.

As for GCAGUUGUCAUGCUAAACCTT against Ptpn2, the z-score was 2.89 (active).

As for GCACCAUUUGAGUUUUUCUTT against Vmn1r8, the z-score was -0.578.

In the case of GGACAAUAUCAGAAAGAGUTT against Purg, the z-score is 1.13.

With GGGCCAGCAAGGAAAGAAUTT against Pitx2, the z-score is -1.37.

In the case of GGUCAGAAUCUUUGUUCCUTT against Ndufs4, the z-score was -0.912.

Regarding GGGAGUAAAGAAAAUGUUATT against Atxn2, the z-score was -0.112.
